Vaccinia mCherry: vaccinia inhibition (mCherry reporter) | 0.63% of 310,000 active | Vaccinia virus mCherry reporter infection, fluorescence | AID 720579 | Potency, µM (top dose mostly 36.5 µM), most hits filed as inhibitors; calls by dose curve; tested in A549 cells; also: nearly all actives have a fitted effect of over 35% in size
VACV Venus inh: inhibitors of vaccinia virus (Venus reporter). Vaccinia virus Venus reporter expression, fluorescence. Potency, µM (series often up to 36.5 µM), usual class: inhibitors. 0.46% of 330,000 active; calls by dose curve; tested in A549 cells; also: nearly all actives have a fitted effect of over 30% in size
Marburg entry inh: inhibitors of Marburg virus binding or cell entry. 1.8% of 300,000 active. Marburg virus pseudotyped entry inhibition, cell reporter. Potency, µM (highest dose often 37.8 µM), most hits filed as inhibitors; calls by dose curve; tested in HEK293 cells
Lassa entry inh: Lassa virus entry inhibition; Lassa virus pseudotype entry inhibition, cell reporter; 1.2% of 300,000 active; Potency, µM (titrated, usually from 37.9 µM), actives largely listed as inhibitors; calls by dose curve; tested in HEK293 cells; also: nearly all actives have a fitted effect of over 50% in size
Numbers stand for hits; i = inactive; ? = inconclusive; nt = no result given; ! = a repeat was not active; [ ] = dose if it differs, or a comment. This is a sample that favours compounds with a hit; in the whole collection about 2.5% have one here.

SMILES	Vaccinia mCherry	VACV Venus inh	Marburg entry inh	Lassa entry inh
CC(=O)c1ccc([N+](C)(C)C)cc1	i	i	nt	nt
Cc1ccc(C(=O)N/N=C\c2cc3c(cc2Br)OCO3)s1	i	?	?	11.2µM
CCN(Cc1ccncc1)Cc1ccc2c(c1)CN(C(=O)c1ccc(OC)cc1)CCO2	i	i	nt	nt
COc1cc(CNC(C)(C)CO)cc(Br)c1OCc1ccc(Cl)cc1Cl	?	?	13µM	?
Cc1ccc2cc(/C=N/Nc3nc4ccccc4[nH]3)c(Cl)nc2c1	i	i	nt	nt
CCOC(=O)C1CCCCN1C(=O)c1cnn(-c2nccc(-c3cc(C)sc3C)n2)c1C1CC1 (stereo not drawn)	i	i	nt	nt
CCOc1cc(/C=C/C(=O)Nc2ccc(C(=O)NCCN(CC)CC)cc2)ccc1OCC(C)C	nt	nt	18µM	?
CCOc1cc(CN2CCC(CO)(Cc3cccc(C(F)(F)F)c3)CC2)ccc1OC	i	i	4.5µM	i
Cc1c(Cl)cccc1NC(=S)Nn1cnnc1	i	i	i	i
Cc1c(C(=O)NCC(C)(C)N2CCOCC2)cnn1-c1nccc(-c2cccs2)n1	i	i	nt	nt
CN(C)c1ccc(/C=N/NC(=S)NCc2ccco2)cc1	i	i	?	2.1µM
O=C(c1ccc(N2CCC(NCCCn3ncc4ccccc43)CC2)cc1)N1CCc2ccccc2C1	i	i	nt	nt
Cc1cc(N2CCN(C)CC2)nc2ccc(NC(=S)NCCCN3CCc4ccccc4C3)cc12	i	i	4µM	?
COC(=O)N1CCN(C(=O)Cc2ccc(Cl)c(Cl)c2)C(CN2CCCC2)C1 (stereo not drawn)	i	i	11.2µM	?
CC(=O)C1CCC2(O)C3CCC4=CC(=O)CCC4(C)C3CCC12C (stereo not drawn)	i	i	i	i
CN(C)CC(C(=O)c1ccccc1)c1ccccc1 (stereo not drawn)	14µM	10µM	6.3µM	8.9µM
COc1ccc2[nH]c(=O)c(CN(Cc3cccs3)Cc3nnnn3C(C)(C)C)cc2c1	i	i	18µM!	i
Cc1cnc(-n2ncc(C(=O)NCCc3ccccn3)c2C)nc1-c1ccc(F)cc1	i	i	nt	nt
N=C(N)N=Nc1c(O)[nH]c2ccc(Br)cc12	i	i	i	i
O=c1cc(CSc2nnc(COc3ccccc3)o2)c2ccccc2[nH]1	nt	nt	?	23.1µM
COc1ccc(-c2nnc(SCC(=O)N3CCCC3)o2)cc1	i	i	?	i
C(=N\Nc1nc2ccccc2[nH]1)/c1ccc2ncccc2c1	1.58µM	0.891µM	?	?
COc1cccc(NC(=O)CSC2=C(C#N)C(c3ccco3)C3=C(CCCC3=O)N2)c1 (stereo not drawn)	?	?	i	12.6µM
CN(C)CCCn1c(=S)[nH]c2ccccc2c1=O	i	i	?	i
CCNCc1cc(Cl)c(OCc2ccccc2)c(OCC)c1	i	i	?	?
SMILES	Vaccinia mCherry	VACV Venus inh	Marburg entry inh	Lassa entry inh
CC=CCCN1C=C(C(=O)OCC)C(c2ccccc2)NC1=O (stereo not drawn)	nt	nt	i	nt
CN1CCN(C(=O)CCCN2C(=O)/C(=C/c3cccc(Br)c3)SC2=S)CC1	i	i	10µM	?
CN(C)c1nc2cc3c(cc2cc1CN(CC1CCCO1)C(=O)c1cccc(F)c1)OCO3 (stereo not drawn)	i	i	nt	nt
Clc1ccc(Nc2nc(NCCN3CCOCC3)nc(N3CCOCC3)n2)cc1	nt	?	2.8µM	?
O=C(O)c1cccc(-c2nnn(Cc3ccccc3)n2)c1	i	i	?	?
O=C(O)CCCC(=O)Nc1ccccc1SCCS(=O)(=O)c1ccc(Cl)cc1	20µM	?	i	?
Cn1nnc2c[n+](CC(=O)c3ccc4ccccc4c3)cc(Br)c21	?	?	11.2µM	?
Cc1cccc2cc(CNCCCN3CCCC3=O)c(N3CCN4CCCC4C3)nc12 (stereo not drawn)	i	i	nt	nt
CC1CCC2(CC1)NC(=O)N(NC(=O)c1ccc(OC(C)C)cc1)C2=O (stereo not drawn)	i	i	i	i
CC(=O)OC[C@]12CCC(C)=C[C@H]1O[C@@H]1[C@H](O)[C@@H](OC(C)=O)[C@@]2(C)[C@]12CO2	?	3.2µM	nt	nt
CCCn1c(=N)n(CC(O)COc2cccc(C)c2)c2ccccc21 (stereo not drawn)	nt	nt	8.2µM	i
Cc1c(/C(O)=C2\C(=O)C(=O)N(CCN3CCOCC3)[C@H]2c2cccnc2)cnn1-c1ccccc1	nt	nt	i	nt
CC(C)(C)N1C(=O)[C@@H]2[C@H]3[C@H](O)[C@H](O)CC(=NOCc4ccccc4)[C@H]3CC[C@H]2C1=O	nt	nt	i	nt
Cc1ccccc1Cn1nnc(-c2cccc(C(=O)O)c2)n1	nt	nt	5.8µM	13µM
CCC(C)(C)n1nnnc1CN1CCN(C(c2ccccc2)c2ccccc2)CC1	nt	nt	i	13µM
COc1cc(/C=N/NC(=O)c2cccc([N+](=O)[O-])c2)ccc1OCc1ccccc1	nt	nt	i	i
CN[C@@H]1C[C@@H](c2ccc(Cl)c(Cl)c2)c2ccccc21	nt	nt	4.61µM	13µM
CN1CCN(c2nc(NCc3ccco3)nc(N)c2[N+](=O)[O-])CC1	i[7.34 µM]	i[7.34 µM]	i	i
CCOC(=O)CN1C(=O)[C@@]2(C[C@@H](C)C[C@@H](C)O2)c2ccccc21	nt	nt	i	nt
COc1ccc2nc(C)cc(Nc3ccc(N4CCOCC4)cc3)c2c1	i	i	?	i
CN(C(=O)c1cccc(NC(=O)Cc2ccc(NC(=O)C3CCCN(C(=O)CCc4ccccc4)C3)cc2)c1)C1CCCCC1 (stereo not drawn)	13µM	?	nt	nt
Cc1nn(-c2cccc(Cl)c2)c2nc(C(F)(F)F)[nH]c(=O)c12	i	i	10µM	i
COc1ccc(CNC(=O)C2CCN(C(=O)c3ccc(-c4ccccc4)cc3)CC2)cc1	i	i	?	2.51µM
CCN(CC)c1ccc(/C=N/NC(=O)c2c[nH]c3ccccc23)cc1	?	?	i	11µM
COC(=O)CC=C1c2ccc(F)cc2[C@@H](OC)[C@@H]1C	nt	nt	i	?
SMILES	Vaccinia mCherry	VACV Venus inh	Marburg entry inh	Lassa entry inh
Cc1ccc(-c2nn(-c3ccccc3)cc2C=C2C(=O)CC(C)(C)CC2=O)cc1	i[1.46 µM]	i	i	i
C#CCSC1=C(C#N)[C@@H](c2cccs2)C(C(=O)OCC)=C(C)N1	nt	nt	i	nt
O=[N+]([O-])c1cc(C(F)(F)F)ccc1N1CCN(S(=O)(=O)c2ccc3ccccc3c2)CC1	nt	?	11.2µM	i
CN(C)CCCn1c2c3ccccc3ccc2c2oc(=O)c3ccccc3c21	22µM	?	?	?
O=C(NC[C@@H]1CCCN2CCCC[C@H]12)c1cnn(-c2nccc(-c3ccco3)n2)c1C1CC1	i	i	nt	nt
COc1ccc(-c2nnc(SCC(=O)c3ccc(C)o3)o2)cc1	28µM	?	?	?
COc1ccc(OC)c([C@H](O)c2coc3ccc(O)c(CN4CCOCC4)c23)c1	nt	nt	i	nt
Fc1ccc(CN2CCN3CCCC3C2C2CCCCC2)cc1F (stereo not drawn)	nt	?	?	12.6µM
